Bioassay records from PubChem BioAssay.
This excerpt belongs to a sample that is enriched for hits.
mHTT-CaM PPI inh = inhibitors of human mutant huntingtin-calmodulin interaction; 190,000 compounds, 3.6% hits; inhibition, % at 15 µM; AID 1671202; AlphaScreen His-mHTT/GST-CaM binding, luminescence;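 further: 0% = both proteins with DMSO and 100% = one protein alone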
Pf apPOL inh = Pf-apPOL DNA polymerase inhibition | Recombinant Pf-apPOL, molecular beacon fluorescence, 1.5 h | inhibition, % at 10 µM | 210,000 compounds, 0.25% hits
Starred values were filed as active, the others as inactive; i = inactive; . = no result given. No stated cut-off is given here; in the data, active means inhibition above about 50%; inactive means the rest.

SMILES | mHTT-CaM PPI inh | Pf apPOL inh
Cc1cc(O)c(C(C)C)cc1N=C1CSC(=O)N1 | 53* | -6
COc1cccc(/C=C2\C(=O)NN(c3cccc(C(F)(F)F)c3)C2=O)c1 | 85* | -2
O=c1ccc(-c2ccc(Cl)cc2)nn1CCNS(=O)(=O)c1ccc2c(c1)CCCC2 | 80* | -10
COC(=O)C1CN(Cc2ccc(C)cc2)CCS(=O)(=O)N1Cc1cn(Cc2ccc(F)cc2)nn1 (stereo unspecified) | 3 | -7
CCOc1ccc(S(=O)(=O)N=C2C=CC(=O)c3ccccc32)cc1 | 72* | -4
CCCCC(=O)Nc1nnc2n1CCCS2 | -6 | -3
Cn1nc(-c2nc(-c3cccc(F)c3)no2)c2c1CCN(C(=O)c1cccc(Cl)c1)C2 | -3 | -3
Cc1ccnc(NS(=O)(=O)c2ccc(Cl)cc2)c1 | -1 | 0
CCOc1ccc(C(=O)N2CC(=O)Nc3ccc(C)cc3C2c2ccc(F)cc2)cc1OCC (stereo unspecified) | 65* | 0
O=C(NCc1csc(C2CCCN(C(=O)c3cc(F)ccc3Cl)C2)n1)C1CC1 (stereo unspecified) | 7 | -2
COc1ccc2nc(-n3nc(C)cc3NC(=O)c3ccc([N+](=O)[O-])s3)sc2c1 | -12 | -4
O=[N+]([O-])c1cc(C=Nc2c(-c3ccco3)nc3ccccn23)ccc1Br | 18 | -1
Cc1ccc(NC(=O)N2CCCC2c2ccc(F)cc2)cc1 (stereo unspecified) | -7 | -2
Cc1ccc(C(=O)N2CCc3nc(-c4ccccc4)ncc3C2)c(C)c1 | -1 | 1
Cc1cccc(NC(NC(=O)c2ccc([N+](=O)[O-])cc2)C(Cl)(Cl)Cl)c1 (stereo unspecified) | 76* | -1
CCCn1ncc(N2CCC(C(=O)N3CCN(CC(C)C)CC3)CC2)cc1=O | -6 | -4
CCSc1ccsc1C1C(C#N)=C(N)N(c2cccc([N+](=O)[O-])c2)C2=C1C(=O)CCC2 (stereo unspecified) | 27 | -3
Cc1ccc(C)c(NC(=O)Cn2cccc2-c2nnc(-c3ccccc3)o2)c1 | 0 | 2
COc1cc(C2CC(=O)Nc3n[nH]c(-c4ccc(Cl)cc4)c32)cc(OC)c1OC (stereo unspecified) | 100* | 1
O=C(CCC1CCCN(c2cc(NC3CC3)ncn2)C1)NCc1cc(F)cc(F)c1 (stereo unspecified) | 13 | -3
Cc1ccc(/C=C(\C#N)c2nc(-c3ccc(Cl)c(Cl)c3)cs2)o1 | 15 | -2
O=C(/C=C/c1ccccc1)NC(Nc1ccccc1)C(Cl)(Cl)Cl (stereo unspecified) | 96* | -8
O=C(c1ccccc1Cl)N1N=C2CCCCC2C1(O)C(F)(F)F (stereo unspecified) | -2 | -1
COc1ccc(C2=NN3C(C2)c2cc(OC)ccc2OC3c2cc(OC)c(OC)c(OC)c2)cc1 (stereo unspecified) | 59* | -16
CNC(=O)c1cc(-c2ccc(OC)cc2)nc2ccccc12 | 13 | 0
SMILES | mHTT-CaM PPI inh | Pf apPOL inh
OC[C@@H]1[C@@H](c2ccccc2)C(c2ccc(F)cc2)=NN1c1ccccc1 | 67* | -6
COc1ccc(C2/C=C\CN(C(=O)OCc3ccccc3)CC(=O)N2Cc2ccc(F)cc2)cc1 (stereo unspecified) | 92* | -5
CCCN(C/C=C/c1ccccc1OC)CCO | -4 | 0
Cc1oc(C2CCN(C(=O)c3ccc(C(C)(C)C)cc3)CC2)nc1C(=O)N1CCCCC1 | 31 | -7
NC1=NC(=O)/C(=C/c2ccc(-c3ccccc3[N+](=O)[O-])o2)S1 | 59* | -12
C=CCOc1ccccc1CNc1cc(OC)ccc1OC | 67* | 12
Cc1ccc(C2=NC3(CCN(Cc4ccc(F)cc4)CC3)NC2=O)cc1 | 1 | 3
O=C(Nc1ccc(Cl)c(Cl)c1)c1ccc(F)c(S(=O)(=O)NCc2ccco2)c1 | 64* | -4
O=C(Nc1cccc(NC(=O)c2ccncc2)c1)c1ccncc1 | 0 | 99*
COc1ccccc1Nc1c([N+](=O)[O-])c(=O)oc2ccccc12 | 10 | 2
COc1ccccc1N/C(C)=C/C(=O)c1ccccc1 | 22 | -4
Nc1nc2n(n1)C(c1cccs1)CC(c1ccc(Cl)cc1Cl)N2 (stereo unspecified) | 78* | -13
COc1ccc(C(=O)C=Cc2ccc(OC)c(OC)c2)c(OC)c1 | 13 | -16
O=C(O)CCNC(=O)/C(=C\c1ccc2c(c1)OCO2)NC(=O)c1ccc(Br)cc1 | 2 | -4
Cn1c(C2CCN(C(=O)Nc3ccc(Br)cc3F)CC2)cc(=O)n2nccc12 | 12 | -1
Cc1cc(O)c2c(c1)OC(=Cc1cn(C)c3ccccc13)C2=O | 72* | -2
CC(=O)N(CN1C(=O)c2ccc([N+](=O)[O-])cc2C1=O)c1ccc(F)cc1 | 23 | 3
COc1cccc2c1OC1(C)CC2NC(=O)N1CCc1ccccc1 (stereo unspecified) | -6 | 2
O=C(Nc1ccc(F)cc1)O[C@@H]1C[C@H]2C[C@@H]1[C@H]1CCCCN1C2 | -2 | -6
Brc1ccc2c(c1)C1CC(c3ccco3)=NN1C(c1cccs1)O2 (stereo unspecified) | 89* | 1
CC1CCC(NC(=O)C2c3ccccc3C(=O)N2Cc2ccccc2Cl)CC1 (stereo unspecified) | 8 | -3
Cc1cc(C)cc(N2C(=O)CSC23C(=O)Nc2ccc(Br)cc23)c1 (stereo unspecified) | 56* | -10
Cc1nc(-c2ccncc2)nc2c1CCC(=O)N2Cc1cccs1 | 6 | -3
Cc1[nH]nc2c1C(c1ccc(-c3ccccc3Cl)o1)C(C#N)=C(N)O2 (stereo unspecified) | 50* | -3
O=C(CSc1cccc2cccnc12)Nc1ccccc1 | 0 | -1
SMILES | mHTT-CaM PPI inh | Pf apPOL inh
O=C(Nc1ccc([N+](=O)[O-])cc1Br)c1ccco1 | 5 | 2
COc1cccc(-c2noc(C3CCCN3C(=O)Nc3ccc(F)c(Cl)c3)n2)c1 (stereo unspecified) | 58* | -1
CC1CCN(C(=O)c2csc(Nc3ccc(F)c(F)c3)n2)CC1 | 31 | -1
O=C(NCc1ccccn1)c1cc2sccc2n1CC1CC1 | 13 | -12
O=C(CNC1CCCCC1)Nc1c2c(nc3c1CCC3)CCCC2 | -1 | -1
CN1CCN(C(=O)c2cnc(-c3ccccc3)nc2N(C)Cc2ccccc2)CC1 | 68* | -8
O=c1c(Cl)coc2cc(O)ccc12 | -6 | -6
O=[N+]([O-])c1ccc(C2Nc3c(O)ccc(Br)c3C3C=CCC32)cc1 (stereo unspecified) | 100* | -10
O=C(O)c1cn(-c2ccc(F)c(Cl)c2)nn1 | -9 | 1
CCOc1cc(/C=C2\C(=O)ON=C2C)cc(Cl)c1OCc1ccccc1F | 96* | -1
CCC(=O)Nc1ccc2nc(SCC(=O)Nc3ccccc3C(F)(F)F)sc2c1 | -3 | -1
N#CC1(C(=O)Nc2ccc(Cl)cc2Cl)CC1 | -9 | -1
CCNC(=O)c1ccc2c3c(onc13)-c1ccccc1C2=O | 51* | 0
Cc1ccc(NC(=O)Cc2nc(-c3ccccc3)n[nH]2)c(C)c1 | 1 | -1
Cc1ccc(NC(=O)N2CCCC2c2nc(-c3cccc(Cl)c3)no2)cc1 (stereo unspecified) | 4 | -3
Cc1c(C(=O)Nc2nnc(C(C)(C)C)s2)cccc1[N+](=O)[O-] | 0 | -1
COC(=O)c1cc(Nc2cccc(F)c2)c2cccc(F)c2n1 | -7 | 1
